Screening data as filed in PubChem BioAssay.
This is a sample that favours compounds with a hit; in the whole collection about 10% have one here.
Six1-Eya2 blk: Six1/Eya2 interaction inhibition | Q15475+O00167 | AlphaScreen GST-Six1/His-Eya2 binding, biochemical; active compounds read low | activity change, % (no concentration beside the values) | hit rate 0.56% among 360,000 | AID 651725; in the data active means activity change below about -65%; inconclusive means mostly about -30% to -63%; further: on the % scale 0 is the no-effect control and ±100 the full control effect
Target sequence (O00167 whole entry, looked up): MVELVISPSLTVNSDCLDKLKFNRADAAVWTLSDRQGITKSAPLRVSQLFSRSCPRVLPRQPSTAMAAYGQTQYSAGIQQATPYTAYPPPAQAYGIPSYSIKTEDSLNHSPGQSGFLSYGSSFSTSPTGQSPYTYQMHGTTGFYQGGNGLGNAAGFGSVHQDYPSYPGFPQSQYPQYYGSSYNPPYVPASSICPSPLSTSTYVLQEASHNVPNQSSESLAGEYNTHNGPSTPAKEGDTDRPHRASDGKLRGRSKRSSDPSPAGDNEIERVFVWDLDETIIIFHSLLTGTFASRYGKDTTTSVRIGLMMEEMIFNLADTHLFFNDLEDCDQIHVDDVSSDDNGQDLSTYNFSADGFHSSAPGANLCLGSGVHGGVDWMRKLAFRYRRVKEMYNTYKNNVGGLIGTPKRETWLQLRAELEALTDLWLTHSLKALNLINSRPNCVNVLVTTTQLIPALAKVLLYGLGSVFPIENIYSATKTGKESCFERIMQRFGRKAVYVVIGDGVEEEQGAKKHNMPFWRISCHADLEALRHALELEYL
Target sequence (Q15475 whole entry, looked up): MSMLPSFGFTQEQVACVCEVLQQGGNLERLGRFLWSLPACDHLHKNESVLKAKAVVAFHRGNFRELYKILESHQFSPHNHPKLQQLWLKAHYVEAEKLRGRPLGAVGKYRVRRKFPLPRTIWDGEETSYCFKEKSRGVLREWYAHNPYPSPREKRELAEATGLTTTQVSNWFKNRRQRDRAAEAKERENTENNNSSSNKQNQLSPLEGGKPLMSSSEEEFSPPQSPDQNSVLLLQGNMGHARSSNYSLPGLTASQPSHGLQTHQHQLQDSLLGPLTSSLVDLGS
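Compounds are tested against tagged Six1 and Eya2 proteins bridged by glutathione donor and nickel acceptor beads; after a one-hour incubation at 37 °C without light, AlphaScreen emission is recorded.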
HP1b binding inh: HP1-beta chromodomain-methylated histone interaction inhibition; Potency, µM (highest dose often 114 µM), for the others: at the top dose activity change, negative = inhibition, usual class: inhibitors; AID 540317; AlphaScreen HP1-beta / biotin-H3K9me3 peptide binding; hit rate 0.56% among 390,000; further: potency means the concentration at half of the fitted maximal effect; nearly all actives have a fitted effect of over 70% in size
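AlphaScreen: HP1-beta (50 nM) preformed 30 min with biotin-H3(1-18)K9me3 peptide (50 nM) in PBS pH 7.4, 0.01% Tween-20. Compound added for 30 min at RT, then streptavidin donor/nickel chelate acceptor beads (10 ug/mL) for 30 min.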
G9a block: blocks human histone lysine methyltransferase G9a | Q96KQ7 | G9a H3K9 monomethylation, AlphaScreen, 2 h | Potency, µM (titrated, usually from 102 µM), without a hit: at the highest dose activity, negative = inhibition, most hits filed as inhibitors | hit rate 8.8% among 350,000 | AID 504332; further: potency means the concentration at half of the fitted maximal effect; on the % scale 0 is the no-effect control and ±100 the full control effect; nearly all actives have a fitted effect of over 75% in size
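Quantitative HTS format: methyltransferase activity on a biotin-tagged H3K9 peptide is measured by AlphaScreen, using a rabbit anti-monomethyl-H3K9 antibody with streptavidin donor and anti-IgG acceptor beads. Final levels are 20 nM enzyme, 500 nM peptide, 20 uM SAM; 2 h RT.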
JMJD2A Tudor: blocks the human JMJD2A Tudor domain; Potency, µM (doses to about 114 µM), inactives show at the top dose activity change, negative = inhibition, usual class: inhibitors; hit rate 4.4% among 390,000; AlphaScreen JMJD2A-Tudor / H3K4me3 peptide binding; O75164; further: potency means the concentration at half of the fitted maximal effect; on the % scale 0 is the no-effect control and ±100 the full control effect; nearly all actives have a fitted effect of over 50% in size
BAZ2B block: BAZ2B (human) inhibition. AID 504333. Q9UIF8. hit rate 4.4% among 360,000. AlphaScreen BAZ2B-H3K14Ac peptide displacement. Potency, µM (titrated, usually from 114 µM), inactives show at the highest dose activity change, negative = inhibition, most hits filed as inhibitors; further: potency means the concentration at half of the fitted maximal effect; on the % scale 0 is the no-effect control and ±100 the full control effect; nearly all actives have a fitted effect of over 60% in size
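Protein-peptide AlphaScreen: BAZ2B 50 nM, b-H3K14Ac 50 nM, 1x PBS pH 7.4 + 0.01% Tween-20. Preincubation 30 min RT; cpd 30 min RT (top 110 uM); beads 20 min RT, light-protected.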
CtBP-E1A inh: inhibitors of CtBP/E1A interaction; hit rate 0.49% among 340,000; AID 651724; AlphaScreen GST-E1A/His-CtBP binding, 1536-well; active compounds read low; activity change, % (test concentration not listed); in the data active means activity change below about -65%; inconclusive means mostly about -30% to -63%; further: on the % scale 0 is the no-effect control and ±100 the full control effect
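Homogeneous bead-based format: GST-tagged E1A captured on glutathione donor beads, His-tagged CtBP on nickel acceptor beads; compounds precede bead addition by 2 h at 37 °C.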
Numbers without * were called inactive; [ ] = remark or other dose. Unless noted, the call rests on the fitted dose curve; in most records, active means well fitted inhibition curve with a large enough effect; inconclusive means small, poorly fitted or top-dose-only effect; inactive means no such curve, though single readings can be large or run the other way.

How did COc1ccccc1NS(=O)(=O)c1ccc2nc(CCl)[nH]c2c1 do in these assays?
Six1-Eya2 blk: 10; HP1b binding inh: 17%; G9a block: 20µM*; JMJD2A Tudor: -19%; BAZ2B block: -29%; CtBP-E1A inh: -6

Results for O=C(CN1C(=O)S/C(=C\c2ccc(Cl)cc2)C1=O)NC1C=CS(=O)(=O)C1 (configuration not stated) ?
Six1-Eya2 blk: 1; HP1b binding inh: 0%; G9a block: 10%; JMJD2A Tudor: 20µM*; BAZ2B block: -13%[57.1 µM]; CtBP-E1A inh: 11

How did CN1CCN(C(=O)C23CC4CC(C)(CC(C)(C4)C2)C3)CC1 do in these assays?
Six1-Eya2 blk: 3; HP1b binding inh: 48%; G9a block: 56µM*; JMJD2A Tudor: -3%; BAZ2B block: -11%; CtBP-E1A inh: 5

What do the screens show for `CCn1c(C)c(C)c2cc(C(=O)NCc3cccc(C)c3)ccc21`?
HP1b binding inh: -4%; G9a block: inconclusive; JMJD2A Tudor: inconclusive; BAZ2B block: -37%

How did C#CCOCCOCCOCCNc1nc(N2CCN(C(=O)[C@H](CCCCN)n3cc([C@@H](N)CC(C)C)nn3)CC2)nc(N2CCN(C(=O)[C@H](Cc3cc4ccccc4[nH]3)n3cc([C@@H](N)Cc4ccc(O)cc4)nn3)CC2)n1 do in these assays?
Six1-Eya2 blk: -12; HP1b binding inh: -15%; G9a block: 39%[59 µM]; JMJD2A Tudor: 18µM*; BAZ2B block: 2%; CtBP-E1A inh: -24

How did Cc1ccc(C)c(NC(=O)C(c2ccccc2)N2Cc3ccccc3C2=O)c1 (configuration not stated) do in these assays?
HP1b binding inh: 20%; G9a block: -10%[59 µM]; JMJD2A Tudor: -22%; BAZ2B block: -4%

Results for COCC(C)NCc1ccccc1C (configuration not stated) ?
Six1-Eya2 blk: 6; HP1b binding inh: inconclusive; G9a block: inconclusive; JMJD2A Tudor: 6.3µM*; BAZ2B block: 40µM*; CtBP-E1A inh: 2

Results for COc1ccc2c(Sc3ccccc3)c(C(=O)N3CCC(C)CC3)[nH]c2c1 ?
HP1b binding inh: 40%; G9a block: -49%[59 µM]; JMJD2A Tudor: -7%; BAZ2B block: 4%

What do the screens show for `Cc1ccc(-n2nc3c(c2NC(=O)CC(C)C)CS(=O)C3)cc1` (configuration not stated)?
Six1-Eya2 blk: -1; HP1b binding inh: 48%; G9a block: 32µM*; JMJD2A Tudor: -7%; BAZ2B block: -10%; CtBP-E1A inh: 0

Results for COc1ccc2c(c1)c1nc3ccccc3nc1n2CCn1c(=O)oc2ccccc21 ?
Six1-Eya2 blk: 21; HP1b binding inh: 55%; G9a block: -10%[59 µM]; JMJD2A Tudor: -5%; BAZ2B block: -4%; CtBP-E1A inh: 0

How did Cc1ccc(S(=O)(=O)c2cc(Nc3ccccc3)ccc2O)cc1 do in these assays?
Six1-Eya2 blk: -16; HP1b binding inh: -11%; G9a block: 17%[2.33 µM]; JMJD2A Tudor: inconclusive; BAZ2B block: 50µM*; CtBP-E1A inh: -12

How did CCOc1ccc(CCNC(=O)c2nnc(Cc3ccc(Cl)cc3Cl)o2)cc1OCC do in these assays?
HP1b binding inh: 16%; G9a block: 11%[59 µM]; JMJD2A Tudor: -6%; BAZ2B block: -14%

How did Cc1ccc(C)c(S(=O)(=O)c2c(N)n(/N=C/c3ccco3)c3nc4ccccc4nc23)c1 do in these assays?
Six1-Eya2 blk: -6; HP1b binding inh: 28%; G9a block: 50µM*; JMJD2A Tudor: -9%; BAZ2B block: inconclusive; CtBP-E1A inh: 9

How did CCN(CC)CCNC(=S)Nc1ccc2nc(N3CCN(CC)CC3)cc(C)c2c1 do in these assays?
Six1-Eya2 blk: -4; HP1b binding inh: -7%; G9a block: 45µM*; JMJD2A Tudor: -20%; BAZ2B block: -11%; CtBP-E1A inh: -6

What do the screens show for `Cc1nn2cc(-c3ccccc3)nc2[nH]c1=O`?
Six1-Eya2 blk: -5; HP1b binding inh: 17%; G9a block: -36%; JMJD2A Tudor: 9%; BAZ2B block: 1%; CtBP-E1A inh: 1

How did CC(CN1CCN(C/C=C/c2ccccc2)CC1)c1ccccc1 (configuration not stated) do in these assays?
Six1-Eya2 blk: -1; HP1b binding inh: -9%; G9a block: -3%[0.501 µM]; JMJD2A Tudor: 13µM*; BAZ2B block: inconclusive; CtBP-E1A inh: 1
